Measurements from PubChem BioAssay (Tox21).
Records with an inconclusive call do not appear. A call without a number means that no potency is given here. A number with no mark means an inactive call. Active and inactive are the calls of the source. Calls follow the shape of the dose curve; as a rule, active = well fitted cell-killing curve with a large enough effect in the repeat runs; inconclusive = weak or mixed curves, or effect the other way; inactive = flat fitted curve, though single readings scatter.

Assay: qHTS assay to identify small molecule agonists of the androgen receptor (AR) signaling pathway in the presence of an antagonist - cell viability counter screen (AID 1259379); also: nearly all actives have a fitted effect of over 25% in size
Conditions: MDA-kb2 viability, CellTiter-Fluor, 16 h; series mostly up to 92.4 µM
From the text: National Center for Advancing Translational Sciences [NCATS]
NIH Chemical Genomics Center [NCGC]
U.S. Environmental Protection Agency [EPA]
National Institutes of Environmental Health Sciences [NIEHS]
National Toxicology Program [NTP]
U.S. Food and Drug Administration [FDA]
Androgen receptor (AR) is an important member of nuclear receptor family. Its signaling plays a critical role in AR-dependent prostate cancer and other androgen related diseases. Considerable attention has been given in the past decades to develop methods to study and screen for the environmental chemicals that have the potential to interfere with metabolic homeostasis, reproduction, developmental and behavioral functions. Therefore AR binding assay for screening against androgen agonists and antagonists can be used to identify potential endocrine disruptors.
MDA-kb2 cells (from ATCC, deposited by Wilson et al.) are human breast carcinoma cells that were stably transfected with a luciferase reporter gene under control of the MMTV promoter that contains response elements for both androgen receptor (AR) and glucocorticoid receptor (GR). This particular screening for measuring luciferase reporter gene activity using MDA-kb2 cells against Tox21 10K library compounds is a confirmation study on agonist mode screening in the presence of AR-antagonist compound (Nilutamide) at 3.0uM final concentration. The cytotoxicity of the compounds was tested in parallel by measuring the cell viability using CellTiter-Fluor assay system (Promega, Madison, WI) in the same wells.
Tox21 Assay Protocol Summary:
MDA-kb2 cells (cells cultured without CO2) were dispensed at 3,000 cells/well in 4uL of culture medium into white wall/solid-bottom 1536-well plates (Corning Life Sciences, Corning, NY) using a Multidrop Combi (Thermo Fisher Scientific Inc., Waltham, MA) dispenser. The assay plates were incubated at 37C and 0% CO2 for 5hr. One uL of 3.0uM (final concentration) Nilutamide or assay buffer was added using two separate tips of Flying Reagent Dispenser (FRD, Aurora Discovery, San Diego, CA). Then 23nL of compounds dissolved in DMSO at 15 concentrations and positive controls were transferred to the assay plates using a Pintool station (Wako, San Diego, CA). The assay plates were incubated at 37C and 0% CO2 for 16 hr. After 15hr incubation at 37C, 1uL/well CellTiter-Fluor reagent (Promega Corporation) was added to each well of the assay plates using FRD. After 1hr incubation at 37C and 0% CO2, the fluorescence signal was measured using a ViewLux plate reader (PerkinElmer, Shelton, CT).
In the case of `C=C(C)C(=O)OCCC(C)OC(=O)C(=C)C` (stereo not given), the Potency is reported as “inactive”. With `CCC(C)OC(=O)N1CCCCC1CCO` (stereo not given) the Potency was “inactive”. In the case of `CCO[Si](CCCN=C=O)(OCC)OCC`, the Potency is reported as “inactive”. In the case of `CO[Si](CCCNCCC[Si](OC)(OC)OC)(OC)OC`, the Potency is reported as “inactive”. In the case of `CC(C)CCOC(=O)CC(C)C`, the Potency is reported as “inactive”. In the case of `OCCCCCCO`, the Potency is reported as “inactive”. In the case of `COc1cc(O)cc(O)c1`, the Potency is reported as “inactive”. For `Cc1c(F)cc2c(=O)c(C(=O)O)cn3c2c1CCC3C` (stereo not given), the Potency was “inactive”. In the case of `CC1=CCC2C(C1)C2(C)C` (stereo not given), the Potency is reported as “inactive”. Compound `Cn1ccc2cc3c(cc21)CCN3C(=O)Nc1cccnc1` has an activity change, negative = cytotoxicity of 2.26% [at 19 µM]. For `O=C(O)/C=C/c1ccc(/C=C/C(=O)O)cc1`, the Potency was “inactive”. `NC(=S)Nc1cccc2ccccc12` gave an activity change, negative = cytotoxicity of -0.514% [at 8.39 µM]. For `c1ccc(SCCSc2ccccc2)cc1`, the Potency was “inactive”. With `CCO[Si](C)(OCC)OCC` the Potency was “inactive”. For `NC(N)=NS(=O)(=O)c1ccc(N)cc1`, the Potency was “inactive”. With `COc1cccc(OC)c1` the Potency was “inactive”. With `C=CC(=O)OCCCCCC` the Potency was “inactive”. In the case of `CCCCN(CCO)CCO`, the Potency is reported as “inactive”. With `CO` the Potency was “inactive”. With `O=[N+]([O-])c1ccc(Oc2ccc([N+](=O)[O-])cc2)cc1` the Potency was “inactive”. With `CC(C)=CCC/C(C)=C/C(=O)O` the Potency was “inactive”. With `CCc1cc(S(=O)(=O)O)c2cc(C(C)C)cccc1-2` the Potency was “inactive”. In the case of `C#CC(O)C(CC)CCCC` (stereo not given), the Potency is reported as “inactive”. With `C1COCCO1` the Potency was “inactive”. For `CCCCCOC(=O)Nc1nc(=O)n([C@@H]2O[C@H](C)[C@@H](O)[C@H]2O)cc1F`, the Potency was “inactive”. With `CCCCCCCCCCCCI` the Potency was “inactive”. For `CC(C)(C)C(=O)/C=C/c1ccc(Cl)cc1`, the Potency was “inactive”. In the case of `CC(C)(C)CC(C)(C)N`, the Potency is reported as “inactive”. For `O=C(O)c1ccc[n+]([O-])c1`, the Potency was “inactive”. In the case of `COc1cc(CCC(C)=O)ccc1O`, the Potency is reported as “inactive”. With `Nc1[nH]c(=O)ncc1F` the Potency was “inactive”. In the case of `COc1cccc(Br)c1`, the Potency is reported as “inactive”. For `CCCCCC[C@@H](CCC)C(=O)O`, the Potency was “inactive”. For `C=C[Si](OC)(OC)OC`, the Potency was “inactive”. With `NC(=O)c1ncn([C@@H]2O[C@H](CO)[C@@H](O)[C@H]2O)c1N` the Potency was “inactive”. With `[O-][N+](=Nc1ccccc1)c1ccccc1` the Potency was “inactive”. With `O=C1C(CCS(=O)c2ccccc2)C(=O)N(c2ccccc2)N1c1ccccc1` (stereo not given) the Potency was “inactive”. With `COc1ccc(N=[N+]([O-])c2ccc(OC)cc2)cc1` the Potency was “inactive”. In the case of `CCCCCCC(=O)OCC`, the Potency is reported as “inactive”. In the case of `NC(=O)Nc1nc2ccccc2[nH]1`, the Potency is reported as “inactive”.
